# Source: PubChem BioAssay (NCATS)
# Values without a mark were called inactive. Results filed as inconclusive are left out. Active and inactive are the calls of the source. Unless noted, calls follow the shape of the dose curve; as a rule, active = well fitted curve in either direction with a large enough effect (not every such curve was filed as active); inconclusive = small, poorly fitted or top-dose-only effect, or another doubt; inactive = flat fitted curve, though single readings scatter.
# Assays:
# [1] = target: Lysosomal acid glucosylceramidase (Homo sapiens) (UniProt P04062); assay: Glucocerebrosidase-p2 (AID 348; in the data active = potency below about 10 µM; also: potency is read from the fitted curve at half-maximal effect); details: purified GBA, blue fluorogenic substrate, 40 min
# Sequence of Lysosomal acid glucosylceramidase (Homo sapiens) (P04062 whole entry, looked up): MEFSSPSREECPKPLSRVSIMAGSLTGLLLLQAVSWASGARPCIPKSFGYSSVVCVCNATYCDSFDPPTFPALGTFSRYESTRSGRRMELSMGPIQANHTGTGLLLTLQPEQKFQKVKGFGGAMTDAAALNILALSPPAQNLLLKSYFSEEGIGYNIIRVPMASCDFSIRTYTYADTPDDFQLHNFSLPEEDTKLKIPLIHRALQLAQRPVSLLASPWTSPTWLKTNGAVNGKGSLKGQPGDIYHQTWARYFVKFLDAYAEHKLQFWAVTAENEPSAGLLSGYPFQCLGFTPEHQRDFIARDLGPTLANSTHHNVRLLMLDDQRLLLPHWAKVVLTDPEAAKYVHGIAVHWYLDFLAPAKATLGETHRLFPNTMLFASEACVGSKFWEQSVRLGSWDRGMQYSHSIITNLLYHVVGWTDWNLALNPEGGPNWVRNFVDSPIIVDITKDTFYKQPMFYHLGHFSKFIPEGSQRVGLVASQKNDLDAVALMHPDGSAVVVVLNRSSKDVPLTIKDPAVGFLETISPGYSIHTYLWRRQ
# How it was run: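 Normal human glucocerebrosidase (0.2 nM) with blue fluorogenic substrate (80 uM final) in citrate/phosphate pH 5.9 with 10mM sodium taurocholate, 0.01% tween-20; 40 min RT, NaOH/glycine stop; fluorescence Ex 365/Em 440; AC50 from a titration from 0.6 nM upwards.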
# [2] = AP1 Signaling Pathway (AID 357); details: ME-180 AP-1-bla reporter, EGF-induced, beta-lactamase ratio, 5 h; at 7.69 µM (top of the series) unless noted; also: % is scaled to controls: 0 for no effect and ±100 for the full control effect
# How it was run: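 In this screen, ME-180 cells in Opti-MEM with 0.5% dialyzed FBS received EC50 EGF and compound titrations for 5 h. AP-1 reporter beta-lactamase was detected via CCF4 ratio, giving AC50 for positive and negative modulators.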
# [3] = target: Cytochrome P450 1A2 (Homo sapiens) (UniProt P05177); assay: p450-cyp1a2 (AID 410; calls by dose curve; also: potency is read from the fitted curve at half-maximal effect;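 as to activity change, negative = inhibition: -100% = full effect of reference inhibitor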)
# Sequence of Cytochrome P450 1A2 (Homo sapiens) (P05177 whole entry, looked up): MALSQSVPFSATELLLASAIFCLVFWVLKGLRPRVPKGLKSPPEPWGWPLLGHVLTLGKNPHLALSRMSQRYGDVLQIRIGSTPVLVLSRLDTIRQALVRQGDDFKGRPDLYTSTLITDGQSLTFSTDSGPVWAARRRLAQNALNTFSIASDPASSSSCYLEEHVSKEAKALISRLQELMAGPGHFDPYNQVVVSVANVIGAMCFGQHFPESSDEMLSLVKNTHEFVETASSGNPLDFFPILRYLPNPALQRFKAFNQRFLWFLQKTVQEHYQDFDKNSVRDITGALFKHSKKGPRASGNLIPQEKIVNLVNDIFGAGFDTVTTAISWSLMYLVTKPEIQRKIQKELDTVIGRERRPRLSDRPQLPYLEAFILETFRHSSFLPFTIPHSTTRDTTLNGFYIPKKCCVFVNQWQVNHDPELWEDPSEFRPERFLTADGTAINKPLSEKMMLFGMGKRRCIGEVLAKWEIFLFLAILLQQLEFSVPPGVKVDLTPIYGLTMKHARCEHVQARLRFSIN
# How it was run: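 O-Demethylation of luciferin 6' methyl ether by human CYP1A2 is monitored as luciferase luminescence. Substrate sits at Km (100uM); enzyme is 20nM. Values are scaled to 57 uM furafylline as maximal inhibition.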
# [4] = NFAT Signaling Pathway (AID 444); details: Jurkat NFAT-bla M1, carbachol, beta-lactamase ratio, 5 h; at 7.69 µM (top of the series) unless noted;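 also: carbachol stimulus at about its EC50 of 1 µM final; % is scaled to controls: 0 for no effect and ±100 for the full control effect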
# How it was run: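 Jurkat cells carrying an NFAT-driven β-lactamase reporter and co-transfected muscarinic M1 receptor were treated with compound plus carbachol (1 uM final, an EC50 level) for 5 h at 37 °C. CCF4 loading followed for 1 h at RT; 460/530 nm ratio gave %activity.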
# [5] = Stat Signaling Pathway (AID 446); details: ME-180 (cervical carcinoma) SIE beta-lactamase reporter, IL-6 stimulated, 5 h; at 7.69 µM (top of the series) unless noted;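 also: ME-180 cervical cancer cells given 40 pM IL-6 alongside compound; SIE-controlled beta-lactamase reporter measured as 460/530 nm FRET emission ratio; % is scaled to controls: 0 for no effect and ±100 for the full control effect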
# How it was run: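 Normalization used AC90 stimulation (300 pM IL-6) and AC90 inhibition (125 nM pan-JAK inhibitor at 40 pM IL-6). The underlying signal is SIE-driven beta-lactamase in ME-180 cells after 5 h IL-6 exposure with compound.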
# [6] = target: Glucocorticoid receptor (Homo sapiens) (UniProt P04150); assay: GR-GFP Redistribution (AID 450;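 active = compounds whose dose series gives a full or clear partial fitted curve of increased nuclear translocation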; also: potency is read from the fitted curve at half-maximal effect); details: U2OS GR-GFP nuclear translocation, laser cytometry, 2 h
# Sequence of Glucocorticoid receptor (Homo sapiens) (P04150 whole entry, looked up, the tested form may be a part): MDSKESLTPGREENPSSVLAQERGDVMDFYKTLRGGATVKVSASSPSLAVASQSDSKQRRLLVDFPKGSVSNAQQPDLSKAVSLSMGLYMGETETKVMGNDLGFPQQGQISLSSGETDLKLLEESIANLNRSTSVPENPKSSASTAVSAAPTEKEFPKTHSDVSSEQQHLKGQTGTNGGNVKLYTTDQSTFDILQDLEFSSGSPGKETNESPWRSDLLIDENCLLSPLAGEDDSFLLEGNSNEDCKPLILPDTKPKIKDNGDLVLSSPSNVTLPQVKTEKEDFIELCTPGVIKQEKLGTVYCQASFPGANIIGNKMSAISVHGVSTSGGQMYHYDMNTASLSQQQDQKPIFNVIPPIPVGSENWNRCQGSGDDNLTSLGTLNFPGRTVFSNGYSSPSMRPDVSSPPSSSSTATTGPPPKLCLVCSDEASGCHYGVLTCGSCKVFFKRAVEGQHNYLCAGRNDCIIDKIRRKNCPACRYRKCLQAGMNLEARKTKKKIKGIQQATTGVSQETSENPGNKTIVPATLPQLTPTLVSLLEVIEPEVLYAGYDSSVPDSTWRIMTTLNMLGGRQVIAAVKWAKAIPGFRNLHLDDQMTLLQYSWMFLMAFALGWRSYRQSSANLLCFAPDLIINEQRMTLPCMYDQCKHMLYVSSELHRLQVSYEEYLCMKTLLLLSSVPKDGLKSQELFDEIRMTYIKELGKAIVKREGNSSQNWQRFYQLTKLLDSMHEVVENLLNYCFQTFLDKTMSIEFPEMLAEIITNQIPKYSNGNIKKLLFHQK
# [7] = target: Glucocorticoid receptor (Homo sapiens) (UniProt P04150); assay: GR-EFC Redistribution (AID 451; calls by dose curve; also: potency is read from the fitted curve at half-maximal effect); details: CHO-K1 GR-EFC translocation, beta-gal luminescence, 2 h
# How it was run: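 CHO-K1 cells stably expressing nuclear-localized β-gal enzyme acceptor and GR fused C-terminally to the enzyme donor fragment; ligand-driven nuclear translocation restores β-gal by complementation. Compounds titrated up to 46 uM final, 2 h at 37 °C; luminescence read.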
# [8] = target: Mitogen-activated protein kinase 10 (Mus musculus) (UniProt Q61831); assay: JNK3 AlphaScreen Assay (AID 530);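 also: kinase came from lysate of stimulated human HepG2 cells; signal reports phosphorylation of biotinylated GST-cJun 1-79 at Ser73 with 10 µM ATP; % is scaled to controls: 0 for no effect and ±100 for the full control effect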
# How it was run: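 Phosphorylation of biotinylated GST-cJun(1-79) at Ser73 is measured by AlphaScreen proximity luminescence. Enzyme is JNK3 in HepG2 lysates activated with interleukin-1beta and tumor necrosis factor alpha; ATP is 10 uM final.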
# [9] = target: 3',5'-cyclic-AMP phosphodiesterase 4B (Homo sapiens) (UniProt Q07343); assay: qHTS Assay for Inhibitors of PDE-IV (AID 607; active = well fitted activation curve with a large enough effect in the main read-out, with a control signal flat, not every such curve was filed as active; also: % of control where 0% means no effect)
# Sequence of 3',5'-cyclic-AMP phosphodiesterase 4B (Homo sapiens) (Q07343 whole entry, looked up): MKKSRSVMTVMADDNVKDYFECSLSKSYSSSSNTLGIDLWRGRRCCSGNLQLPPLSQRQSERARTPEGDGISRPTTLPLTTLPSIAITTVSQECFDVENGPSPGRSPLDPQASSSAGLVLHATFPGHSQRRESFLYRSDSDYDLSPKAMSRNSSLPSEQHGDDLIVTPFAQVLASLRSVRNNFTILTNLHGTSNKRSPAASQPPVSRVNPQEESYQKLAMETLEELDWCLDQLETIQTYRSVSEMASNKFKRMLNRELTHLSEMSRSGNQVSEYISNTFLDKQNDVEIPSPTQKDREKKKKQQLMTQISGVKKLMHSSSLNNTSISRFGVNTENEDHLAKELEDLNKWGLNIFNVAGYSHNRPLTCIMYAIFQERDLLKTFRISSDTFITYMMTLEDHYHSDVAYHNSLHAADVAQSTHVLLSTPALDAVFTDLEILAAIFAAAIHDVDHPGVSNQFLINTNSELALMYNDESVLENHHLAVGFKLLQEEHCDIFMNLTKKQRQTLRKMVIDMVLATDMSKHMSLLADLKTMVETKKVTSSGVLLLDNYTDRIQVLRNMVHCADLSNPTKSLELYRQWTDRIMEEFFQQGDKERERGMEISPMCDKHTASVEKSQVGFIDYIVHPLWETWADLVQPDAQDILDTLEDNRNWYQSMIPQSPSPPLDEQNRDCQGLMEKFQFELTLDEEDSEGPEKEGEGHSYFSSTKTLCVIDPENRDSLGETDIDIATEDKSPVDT
# How it was run: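 HEK293 ACTOne cells with CNG channel (1000/well), endogenous PDE4; membrane potential dye, compounds up to 22.9 uM final. Fluorescence Ex 535/Em 590; RO 20-1724 (100 uM final) as reference.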
SMILES,Potency [1] [µM],"activity change, negative = inhibition [2] [%]",Potency [3],"activity change, negative = inhibition [4] [%]","activity, negative = inhibition [5] [%]",Potency [6],Potency [7] [µM],Potency [8],Potency [9],"activity change, negative = inhibition [3]"
O=C1C2C3C=CC(C2C(=O)N1CN1CCOCC1)C1C2C(=O)N(CN4CCOCC4)C(=O)C2C31 (stereo not given),> 11.4,1.83,inactive,6.33,11.2,> 46 µM,> 9.22,inactive,inactive,
Cc1cc(Cl)ccc1OCC(=O)Nc1nc(N)nc(N)n1,> 11.4,7.35,,1.27,-6.25,> 46 µM,> 9.22,inactive,inactive,2.1% [at 2.29 µM]
Nc1c(OCC(=O)O)ccc2cc(S(=O)(=O)O)ccc12,> 11.4,3.51,inactive,-3.75,-10.7,> 46 µM,> 9.22,inactive,inactive,
COC(=O)CCCC(=O)O,> 11.4,1.55,,-3.39,-4.13,> 46 µM,> 9.22,inactive,inactive,-7.3% [at 2.29 µM]
NS(=O)(=O)c1cc(Br)c(N=Nc2ccc(O)c3ncccc23)c(Br)c1,> 11.4,-0.828,1.26 µM (active),10.5,21.9,> 46 µM,> 9.22,inactive,inactive,
CN(C)CC(CN(C)C)c1ccccn1,> 11.4,3.76,inactive,10.8,1.27,> 46 µM,> 9.22,inactive,inactive,
C1CCN(CC[C@@H]2CCCCN2)CC1,> 11.4,12.5,inactive,8.93,-0.348,> 46 µM,> 9.22,inactive,inactive,
NS(=O)(=O)c1ccc(NCc2nc3ccccc3[nH]2)cc1,> 11.4,2.25,,8.2,9.55,> 46 µM,> 9.22,inactive,,-18.8% [at 2.29 µM]
C[C@@H](CS(=O)(=O)Cc1ccccc1)C(N)=O,> 11.4,8.67,inactive,5.68,3.43,> 46 µM,> 9.22,inactive,inactive,
C[C@@H](CSC(=N)N)C(N)=O,> 11.4,-3.05,,13.8,9.57,> 46 µM,> 9.22,inactive,inactive,-6.6% [at 2.29 µM]
O=S1(=O)N[C@H]2CC[C@@H]3NS(=O)(=O)N[C@H]4CC[C@H](N1)N4S(=O)(=O)N23,> 11.4,-14.2,inactive,23.9,-2.8,> 46 µM,> 9.22,inactive,inactive,
NCc1ccc(C(=O)O)cc1,> 11.4,3.17,,6.92,-2.22,> 46 µM,> 9.22,inactive,inactive,-4.8% [at 2.29 µM]
C[C@@]12CC[C@@H]3[C@H](CCC4=CC(=O)CC[C@]43C)[C@@H]1CC[C@@H]2C(=O)COS(=O)(=O)c1ccc(Br)cc1,> 11.4,-0.601,inactive,19,-0.203,0.793 µM (active),> 9.22,inactive,inactive,
NC(=O)[C@@H]1CCCN1Cc1ccc2c(c1)OCO2,> 11.4,-6.11,3.16 µM (active),7.42,6.27,> 46 µM,> 9.22,inactive,inactive,
O=c1cc(CF)[nH]c(=S)[nH]1,> 11.4,6.77,inactive,5.97,13.4,> 46 µM,> 9.22,inactive,inactive,
O=C(O)c1cc(-c2ccc3cc4c(cc3c2)OCO4)nc2ccccc12,> 11.4,-11,3.16 µM (active),-22.2,-8.03,> 46 µM,> 9.22,inactive,inactive,
O=C(O)CC[C@]1(C(=O)O)CCC(=O)c2ccccc21,> 11.4,11.8,inactive,4.42,2.44,> 46 µM,> 9.22,inactive,inactive,
NCC(=O)Nc1ccc(Cl)cc1C(=O)c1ccc[nH]1,> 11.4,-2.05,3.16 µM (active),-24.8,-3.02,> 46 µM,> 9.22,inactive,inactive,
NCCNCC1CCNCC1,> 11.4,2.94,,8.35,3.5,> 46 µM,> 9.22,inactive,inactive,-3.6% [at 2.29 µM]
NS(=O)(=O)c1ccc(N=Nc2c(O)c(C(=O)O)cc3ccccc23)cc1,> 11.4,1.12,inactive,3.68,5.99,> 46 µM,> 9.22,inactive,inactive,
CCn1c2ccccc2c2nnc(NCCCO)nc21,> 11.4,7.47,1.58 µM (active),10.3,1,> 46 µM,> 9.22,inactive,inactive,
O=C(O)c1ccccc1NCn1c(=S)sc2ccccc21,> 11.4,5.4,0.501 µM (active),7.61,-1.41,> 46 µM,> 9.22,inactive,inactive,
C#CCSc1n[nH]c(-c2ccco2)n1,> 11.4,-2.21,2 µM (active),15.4,-3.07,> 46 µM,> 9.22,inactive,inactive,
Fc1cccc(F)c1C(Nc1nncs1)Nc1nncs1,> 11.4,1.35,,15.7,6.21,> 46 µM,> 9.22,inactive,inactive,12.3% [at 2.29 µM]
